The nature of assay [1]: resazurin metabolic signal in HepG2 cells – cell-based, resazurin fluorescence, 24 h, PK04 Diversity Set, profiling panel (AID 1172). Particulars: HepG2 viability, higher = more signal.
Assay [2] can be described thus: budding yeast growth changes without added modifier – OD600, strain BY4716, 24 h, basal condition, primary screen (AID 1173). Particulars: S. cerevisiae BY4716 growth, OD600, 24 h; higher = more signal, called active from +8 up or from −8 down.
Assay [3] in a line: viability profiling in MM1S myeloma cells – cell-based, resazurin fluorescence, basal, 24 h, PK04 Diversity Set, profiling panel (AID 1174). Particulars: higher = more signal, called active from +8 up or from −8 down.
The target of assay [4] is Dihydroorotate dehydrogenase (quinone), mitochondrial (Plasmodium falciparum (isolate 3D7)) (UniProt Q08210). Briefly: inhibition of P. falciparum DHODH – biochemical, C-terminal His tag, absorbance 600 nm, primary screen (AID 1175).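 Note: recombinant parasite enzyme with a five histidine tag at its C terminus.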 Particulars: PfDHODH enzyme, DCIP absorbance 600 nm; higher = more signal, called active from +8 up or from −8 down.
Chain of Dihydroorotate dehydrogenase (quinone), mitochondrial (Plasmodium falciparum (isolate 3D7)) (Q08210 whole entry, looked up): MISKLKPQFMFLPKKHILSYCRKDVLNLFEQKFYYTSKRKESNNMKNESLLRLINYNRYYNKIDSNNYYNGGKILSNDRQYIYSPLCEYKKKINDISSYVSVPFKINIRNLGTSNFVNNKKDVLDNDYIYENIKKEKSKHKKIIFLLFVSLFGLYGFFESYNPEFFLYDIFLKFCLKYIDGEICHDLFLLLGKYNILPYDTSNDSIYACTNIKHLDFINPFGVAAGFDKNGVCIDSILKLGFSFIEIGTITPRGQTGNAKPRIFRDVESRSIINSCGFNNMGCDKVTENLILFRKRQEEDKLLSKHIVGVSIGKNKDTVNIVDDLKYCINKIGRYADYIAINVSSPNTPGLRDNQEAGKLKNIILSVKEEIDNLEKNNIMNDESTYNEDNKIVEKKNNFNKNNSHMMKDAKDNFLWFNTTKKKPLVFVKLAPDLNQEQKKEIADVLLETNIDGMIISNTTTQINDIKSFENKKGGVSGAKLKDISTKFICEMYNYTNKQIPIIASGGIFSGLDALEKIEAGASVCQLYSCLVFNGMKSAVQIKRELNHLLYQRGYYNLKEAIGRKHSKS
Assay [5] can be described thus: inhibition of PAO1 biofilm formation – strain PAO1, LB-PBS medium, absorbance 600 nm, primary screen (AID 1176). Particulars: P. aeruginosa PAO1 growth/biofilm, A600, 12 h; higher = more signal.
Assay [6] can be described thus: growth modulation of vineyard yeast isolate – strain RM11-1a, OD600, basal, 24 h, primary screen (AID 1177).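 Note: cultures grown under basal conditions with no added stressor.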 Particulars: S. cerevisiae RM11-1a growth, OD600, 24 h; higher = more signal, called active from +8 up or from −8 down.
Assay [7] in a line: growth of efflux-deficient E. coli DRC39 – strain DRC39, OD650, 24 h, E. coli filamentation inducers, primary screen (AID 1178).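 Note: growth measured as culture turbidity by optical density at 650 nm.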 Particulars: E. coli DRC39 acrAB, higher = more signal, called active from +8 up or from −8 down.
A short description of assay [8]: growth of efflux-deficient E. coli DRC39 – strain DRC39, OD650, 48 h, E. coli filamentation inducers, primary screen (AID 1179).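 Note: screen aims at cell division blockers that make cells filament.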 Particulars: E. coli DRC39 delta-acrAB growth, higher = more signal, called active from +8 up or from −8 down.
The nature of assay [9]: viability profiling in RPMI8226 myeloma cells – cell-based, resazurin fluorescence, basal, 24 h, PK04 Diversity Set, profiling panel (AID 1180).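 Note: RPMI8826 multiple myeloma cell line at 5000 cells per well.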 Particulars: higher = more signal. On the technique in general: Alamar Blue is a resazurin reagent that responds to reducing activity.
Assay [10] has as its target E3 ubiquitin-protein ligase XIAP (Homo sapiens) (UniProt P98170). Briefly: small molecules binding XIAP protein – biophysical, small-molecule microarray, fluorescence 635 nm, primary screen (AID 1181).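 Note: score merges 667 nm emission and signal to noise over triplicate slides.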 Particulars: higher = more signal.
The test system of assay [11] is XIP peptide (Xip251-270) binding. Briefly: XIP fragment 251-270 binding compounds – biochemical, small-molecule microarray, fluorescence 635/667 nm, 0.1 µg/mL protein, primary screen (AID 1182). Particulars: fluorescent protein binding, 635 nm, higher = more signal, called active from +8 up or from −8 down.
Assay [12] has as its system XIP peptide (Xip251-270). Nature of the assay: compounds binding XIP fragment 251-270 – biochemical, small-molecule microarray, fluorescence 635/667 nm, 0.5 µg/mL protein, primary screen (AID 1183). Particulars: fluorescence 635 nm, higher = more signal.
A short description of assay [13]: blood-stage malaria parasite viability loss – strain 3D7, DAPI fluorescence, 100 nL, primary screen (AID 1184).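 Note: parasites grown inside human red blood cells in medium with human serum.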 Particulars: P. falciparum 3D7 growth, 3 d, higher = more signal.
Assay [14] addresses Homeobox protein Hox-A13 (Mus musculus) (UniProt Q62424). Briefly: disruptors of Hoxa13 oligonucleotide interaction – biochemical, fluorescence polarization, labeled oligonucleotide, primary screen (AID 1185). Particulars: Hoxa13:DNA binding, 15 min, higher = more signal, called active from +8 up or from −8 down. On the technique in general: Polarisation of emitted light reports the rotation of a fluorescent probe.

The nature of assay [15]: blockers of DNA damage checkpoint Chk1 activation – imaging, HeLa, hydroxyurea, phospho-Chk1 antibody, percent positive cells, primary screen (AID 1186). Particulars: hydroxyurea-induced phospho-Chk1 immunofluorescence imaging, higher = more signal.
Assay [16] can be described thus: blockers of DNA damage checkpoint Chk1 activation – imaging, HeLa, hydroxyurea, phospho-Chk1 nuclear intensity, primary screen (AID 1187). Particulars: hydroxyurea-induced phospho-Chk1 immunofluorescence imaging, higher = more signal.

Active and inactive are the calls of the source. Unless noted, the rule behind the calls is not given here.

Chain of E3 ubiquitin-protein ligase XIAP (Homo sapiens) (P98170 whole entry, looked up, the tested form may be a part): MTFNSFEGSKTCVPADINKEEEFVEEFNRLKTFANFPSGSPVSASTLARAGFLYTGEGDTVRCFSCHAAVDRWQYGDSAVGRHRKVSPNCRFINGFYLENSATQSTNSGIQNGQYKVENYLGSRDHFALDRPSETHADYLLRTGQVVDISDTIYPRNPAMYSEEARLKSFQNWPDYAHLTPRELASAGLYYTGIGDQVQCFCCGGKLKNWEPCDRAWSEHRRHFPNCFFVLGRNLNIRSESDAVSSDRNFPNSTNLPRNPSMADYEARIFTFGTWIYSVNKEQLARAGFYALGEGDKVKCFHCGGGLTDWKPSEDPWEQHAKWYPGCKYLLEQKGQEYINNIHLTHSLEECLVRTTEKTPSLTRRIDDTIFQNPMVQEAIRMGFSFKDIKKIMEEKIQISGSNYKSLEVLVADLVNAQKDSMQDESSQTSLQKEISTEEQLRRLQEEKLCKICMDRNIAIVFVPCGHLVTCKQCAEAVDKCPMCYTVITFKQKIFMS
Chain of Homeobox protein Hox-A13 (Mus musculus) (Q62424 whole entry, looked up): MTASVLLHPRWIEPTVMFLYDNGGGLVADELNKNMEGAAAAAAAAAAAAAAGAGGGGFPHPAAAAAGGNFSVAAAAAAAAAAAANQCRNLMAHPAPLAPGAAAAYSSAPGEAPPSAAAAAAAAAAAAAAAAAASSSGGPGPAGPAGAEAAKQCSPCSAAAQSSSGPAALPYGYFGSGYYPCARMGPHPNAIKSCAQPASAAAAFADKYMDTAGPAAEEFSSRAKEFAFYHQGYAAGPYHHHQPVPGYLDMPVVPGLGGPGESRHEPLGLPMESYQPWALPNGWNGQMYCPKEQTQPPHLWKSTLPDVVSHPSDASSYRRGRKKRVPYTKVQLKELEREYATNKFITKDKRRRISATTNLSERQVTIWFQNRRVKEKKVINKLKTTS

Regarding `COCCCNC(=O)[C@@]1(CCS(=O)(=O)c2ccccc2)N=C(c2ccc(OCCCO)cc2)O[C@H]1c1ccccc1N=[N+]=[N-]`, the z-score in [1] is 0.531; in assay [2], -0.865 (inactive); in [3], -0.368 (inactive); in assay [5], -0.385 (inactive); in [6], -0.488 (inactive); in assay [7] it was 1.28 (inactive). Also, the z-score is 0.863 (inactive) in assay [8]; -0.264 in [9]; -2.72 in assay [13]; -3.94 (inactive) in assay [14]; -0.662 (inactive) in assay [15]; -0.624 (inactive) in assay [16]. The composite z-score was -0.396 (inactive) in [4], -0.005 in assay [10], 1.26 (inactive) in [11] and 0.839 in [12].

On to `COC(=O)c1c(CC[C@@H](CO)NC(=O)NCCc2c[nH]c3ccccc23)oc(C(=O)Cc2ccccc2)c1C(=O)OC`, for which the z-score is 1.35 in assay [1]; -1.46 (inactive) in assay [2]; 1.31 (inactive) in assay [3]; -0.771 (inactive) in assay [5]; -0.731 (inactive) in [6]; 1.04 (inactive) in assay [7]. The z-score in assay [8] is 0.733 (inactive); in assay [9] it was 0.861; in assay [13], -0.0066; in assay [14], -6.54 (inactive); in assay [15] it was -0.216 (inactive); in [16], -0.098 (inactive). The composite z-score in assay [4] was -2.63 (inactive); in assay [10], -0.406; in assay [11], 1.4 (inactive); in assay [12] it was 0.713.

Consider `Cc1ccc(S[C@]2(C(=O)O)CC(=O)N(Cc3ccccc3C(F)(F)F)[C@@H]2c2ccc(CO)cc2I)cc1`, for which the z-score is 0.484 in assay [1]; -5.47 (inactive) in assay [2]; -2.29 (inactive) in assay [3]; 0.304 (inactive) in assay [5]; -1.22 (inactive) in assay [6]; 0.0985 (inactive) in assay [7]. For the same compound, the z-score in assay [8] is -0.367 (inactive); in assay [9] it was -1.78; in assay [13], 0.182; in [14], -2.74 (inactive); in assay [15], -0.157 (inactive); in [16], 0.408 (inactive). The composite z-score in assay [4] is -0.358 (inactive); in [10] it was -0.0076; in assay [11], 0.397 (inactive); in assay [12], 0.773.

Take `COCC(=C=CC[C@H](O)c1cccc(OCCO)c1)C[C@H](O)c1cc(Cl)cc(Cl)c1O`: the z-score in assay [1] is 1.13; in assay [2] it was -2.5 (inactive); in assay [3], 0.685 (inactive); in assay [5], 0.625 (inactive); in assay [6], 0.337 (inactive); in assay [7], 0.679 (inactive). Also, the z-score in assay [8] is 0.477 (inactive); in assay [9], 0.159; in assay [13] it was -0.366; in [14], -4.71 (inactive); in assay [15] it was 0.144 (inactive); in assay [16], 0.532 (inactive). The composite z-score in assay [4] was -0.492 (inactive); in assay [10] it was -0.0669; in [11] it was 0.378 (inactive); in assay [12], 0.825.

As to `CC(C)CCC[C@@H](C)[C@H]1CC[C@@]2(C)C3=C(CC[C@]12C)[C@@]1(C)CC[C@H](OC(=O)c2ccc(C(F)(F)F)nc2)C(C)(C)C1CC3` (some centres undefined), the z-score is 0.305 in assay [1]; -0.473 (inactive) in assay [2]; 0.175 (inactive) in assay [3]; 0.188 (inactive) in assay [5]; -2.03 (inactive) in assay [6]; 0.634 (inactive) in assay [7]. For the same compound, the z-score is 0.762 (inactive) in assay [8]; 0.605 in [9]; -0.145 in assay [13]; -1.23 (inactive) in assay [14]; -0.887 (inactive) in assay [15]; -0.365 (inactive) in assay [16]. The composite z-score in assay [4] was -1.08 (inactive); in assay [10] it was -0.161; in assay [11] it was 0.106 (inactive); in [12], -0.176.

Consider `C#CCN1[C@@H](Cc2ccc(O)cc2)C(=O)O[C@H](Cc2ccccc2)[C@@H]1/C=C/C1CC1`, for which the z-score in assay [1] was -1.9; in assay [2], -2.19 (inactive); in assay [3] it was -1.08 (inactive); in assay [5], -0.353 (inactive); in [6], 0.168 (inactive); in [7], 0.75 (inactive). Further, the z-score in assay [8] was 0.665 (inactive); in assay [9], -1.21; in assay [13], 0.32; in assay [14], -5.26 (inactive); in assay [15] it was -0.473 (inactive); in assay [16], -0.542 (inactive). For the same compound, the composite z-score is -0.652 (inactive) in assay [4], 0.0664 in assay [10], -0.111 (inactive) in assay [11] and 0.0549 in [12].

Regarding `COC(=O)[C@]1(Cc2ccccc2)N=C(c2ccc(OCCCO)cc2)O[C@@H]1c1ccccc1N=[N+]=[N-]`, the z-score was -2.66 in [1]; -1.45 (inactive) in assay [2]; -4.47 (inactive) in assay [3]; 1.69 (inactive) in [5]; 0.285 (inactive) in assay [6]; 0.2 (inactive) in [7]. The z-score in assay [8] was -1.19 (inactive); in assay [9], -7.02; in assay [13] it was -2.27; in assay [14] it was -2.66 (inactive); in assay [15], -0.566 (inactive); in assay [16], -0.724 (inactive). Further, the composite z-score was 1.16 (inactive) in assay [4], 0.336 in assay [10], 0.062 (inactive) in [11] and 0.685 in assay [12].

Consider `CCCCN1CC=CC23O[C@@H]4/C=C\CCCOC(=O)C4[C@H]2C(=O)N(CCCCCO)[C@@H]3C1=O` (some centres undefined), for which the z-score in assay [1] was 0.641; in [2] it was -0.287 (inactive); in assay [3] it was 0.451 (inactive); in assay [5], 1.02 (inactive); in [6], -1.06 (inactive); in assay [7], 0.0497 (inactive). The z-score in assay [8] was -0.15 (inactive); in [9], 0.313; in assay [13], 1.34; in assay [14], -4.13 (inactive); in assay [15] it was 1.19 (inactive); in assay [16] it was 0.831 (inactive). Also, the composite z-score in assay [4] was -0.757 (inactive); in assay [10] it was 0.161; in [11], -0.359 (inactive); in assay [12] it was 0.41.

Consider `C[N+](C)(C)CCCC[C@@H]1NC(=O)[C@H]2C[C@@H](C(=O)NCCCCCCNC(=O)CS)[C@@H](c3ccc(O)cc3)N2C1=O`, for which the z-score in assay [1] was -0.935; in assay [2], 0.123 (inactive); in [3], -0.476 (inactive); in [5] it was -0.0059 (inactive); in assay [6], -0.0807 (inactive); in assay [7], 0.0109 (inactive). The z-score in assay [8] was -0.643 (inactive); in [9], -0.862; in [13] it was 0.0331; in [14], -2.68 (inactive); in assay [15] it was -0.888 (inactive); in assay [16], -0.233 (inactive). In addition, the composite z-score in assay [4] was 0.0966 (inactive); in assay [10], -0.0272; in [11], 0.945 (inactive); in assay [12], -0.502.
